Experimental data from PubChem BioAssay (EPA / NIEHS).
The source made the active and inactive calls. How the source made its calls: active means hit-call score of the fitted dose curve at least 0.9, where 1 is the maximum; inactive means score below 0.9.

assay: ATG_CMV_CIS: Attagene CIS-FACTORIAL HepG2 Assay for human CMV (Internal Marker) (AID 2282928); conditions: HepG2 CMV promoter reporter, transcription factor profiling; actives raise or lower the signal;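 further: endpoint acts as a background internal control marker rather than a target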
Experimental: ATG_CIS is a cell-based, multiplexed-readout assay that uses HepG2, a human liver cell line, with measurements taken at 24 hours after chemical dosing in a 24-well plate.ATG_CMV_CIS is one of 52 assay component(s) measured or calculated from the ATG_CIS assay. It is designed to make measurements of mRNA induction, a form of inducible reporter, as detected with fluorescence intensity signals by Reverse transcription polymerase chain reaction (RT-PCR) and Capillary electrophoresis technology.Data from the assay component ATG_CMV_CIS was analyzed into 1 assay endpoint. This assay endpoint, ATG_CMV_CIS, was analyzed with bidirectional fitting relative to DMSO as the negative control and baseline of activity. Using a type of inducible reporter, measures of mRNA for gain or loss-of-signal activity can be used to understand the background control at the transcription factor-level as they relate to the gene . Furthermore, this assay endpoint can be referred to as a secondary readout, because this assay has produced multiple assay endpoints where this one serves a background control function. To generalize the intended target to other relatable targets, this assay endpoint is annotated to the background measurement intended target family, where the subfamily is internal marker.
Human liver HepG2 cells are transiently transfected with multiple reporter transcription units (MRTUs) in 6-well plates using FuGene 6 reagent (Roche; 3 ml FuGene/1 mg DNA). The MRTU constructs are regulated by a cis-regulating element (promoter). […] A major difference between the CIS and TRANS system is that in CIS activities of endogenous TFs are measured, whereas the TRANS assay evaluates changes in activities of exogenous, chimeric NR-Gal4 proteins. […] At the end of 24 hour incubation, total RNA was isolated using TriZol reagent (Invitrogen). The isolated RNA is then reverse-transcribed using oligo(dT) primer and Mo-MLV reverse transcriptase (Invitrogen) with DNAse I (Ambion) treatment for 30 min. The one-tenth of the produced cDNA was amplified by PCR using Taq DNA polymerase (Invitrogen) and two reporter sequence-specific primers. The PCR products were fluorescently labeled by primer extension with 6-arboxyfluorescein (6-FAM) 5'-labeled reporter sequence-specific primer (2 min at 95 C, 20 s at 68 C and 10 min at 72 C) and these products were digested with 5U of HpaI (New England Biolabs) for 2h at 37 C. The fragments were purified using Qiaquick PCR columns (Qiagen), analyzed on an ABI 3130xL genetic analyzer (Applied Biosystems) with peak positions identified by using a set of X-rhodamine (ROX)-labeled MapMarker1000 molecular weight standards (BioVentures). The raw capillary electrophoresis data was processed using Attagraph software (Attagene).

| Structure (SMILES) | outcome | AC50 |
| --- | --- | --- |
| CN(C)CCOC(C)(c1ccccc1)c1ccccn1 (stereo not given) | inactive | – |
| COc1cc([C@@H]2c3cc4c(cc3[C@@H](O[C@@H]3O[C@@H]5CO[C@@H](C)O[C@H]5[C@H](O)[C@H]3O)[C@H]3COC(=O)[C@H]23)OCO4)cc(OC)c1O | inactive | – |
| CC1(C)O[C@@H]2C[C@H]3[C@@H]4CCC5=CC(=O)C=C[C@]5(C)[C@@]4(F)[C@@H](O)C[C@]3(C)[C@]2(C(=O)CO)O1 | inactive | – |
| ClC(c1ccccc1)(c1ccccc1)c1ccccc1 | inactive | – |
| CC(=O)C1(C)CC2=C(CCCC2(C)C)CC1C (stereo not given) | – | 76.8 µM (active) |
| Cc1c(Cl)cccc1[N+](=O)[O-] | inactive | – |
| CCC1CCCCC1 | inactive | – |
| Nc1ccc2c(O)cc(S(=O)(=O)O)cc2c1 | inactive | – |
| CCCC(=O)OCCc1ccccc1 | inactive | – |
| C=Cc1ccncc1 | – | 100 µM (active) |
| CC1(C)O[C@@H]2[C@@H](CO[C@@]3(COS(N)(=O)=O)OC(C)(C)O[C@@H]23)O1 | inactive | – |
| CCOC(=O)CN | inactive | – |
| COC(C)(C)CCCC(C)CC=O (stereo not given) | inactive | – |
| CS(=O)(=O)c1ccc(Cl)cc1 | inactive | – |
| O=C(Nc1ccc2c(c1)Cc1ccccc1-2)C(F)(F)F | inactive | – |
| COC(C)(C)CC(C)=O | inactive | – |
| CCCCCCCCCCCCS(=O)(=O)Cl | inactive | – |
| NCCNc1cccc2ccccc12 | inactive | – |
| Cc1cc(=O)oc2cc(N(C)C)ccc12 | – | 46.7 µM (active) |
| CCCCCCOC(=O)C(C)C | inactive | – |

| Structure (SMILES) | outcome | AC50 |
| --- | --- | --- |
| C=C(C)C(=O)OCC(CC)(COC(=O)C(=C)C)COC(=O)C(=C)C | inactive | – |
| CC/C=C\CC/C=C/CO | inactive | – |
| COc1cc(C(C)C)ccc1C | inactive | – |
| C=C1C[C@]23C[C@@]1(O)CC[C@H]2[C@@]12C=C[C@H](O)[C@@](C)(C(=O)O1)[C@H]2[C@@H]3C(=O)O | inactive | – |
| CCC(=O)OCCOc1ccccc1 | inactive | – |
| CCCCCCC(=O)c1ccccc1 | inactive | – |
| O=C(O)CCCCCCCCCCCC(=O)O | inactive | – |
| OCC#CCO | inactive | – |
| COc1ccc(CCO)cc1 | inactive | – |
| CCCCCCCC(=O)OCCCCCC | inactive | – |
| Cc1c(OCC(F)(F)F)ccnc1CS(=O)c1nc2ccccc2[nH]1 (stereo not given) | inactive | – |
| CCOCCOCCOCC | inactive | – |
| CCc1cc(C(C)(C)C)c(O)c(C(C)(C)C)c1 | – | 53.9 µM (active) |
| O=C(O)c1cc(C(=O)O)cc([N+](=O)[O-])c1 | inactive | – |
| C1=CC2C3C=CC(C3)C2C1 (stereo not given) | inactive | – |
| C=COCCOCCOC=C | inactive | – |
| C=C(C)CNCC | inactive | – |
| C[N+](C)(C)CCCCCC[N+](C)(C)C | inactive | – |
| CC(=O)O[C@@H]1C[C@@H]2CC[C@@]1(C)C2(C)C | inactive | – |
| CC1=CC[C@@]23C[C@@H]1C(C)(C)[C@@H]2CC[C@H]3C | inactive | – |
